Compounds without any hit were thinned out: in the full panel of roughly 83,000, 20% have a hit.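 Negative percent growth values reflect cell death: -40 means 40% of the cells present at the start died, and -100 means all died.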 A number with no mark means an inactive call. Active and inactive are the calls of the source. Rule for the calls: active = growth percent below 10; inactive = the rest.

Experimental findings from PubChem BioAssay (NCI) are described below.

Test systems include T-47D breast; BT-549 breast; MDA-MB-435 melanoma; SW-620 colon; MCF7 breast; HCT-116 colon; HCC-2998 colon; KM12 colon.
What all share (test): NCI-60 one-dose screen, 48 h (100 = growth as untreated, 0 = no growth, -100 = all killed)
What all share (settings): 10 µM unless noted

Consider `O=C(Nc1cccc2ccccc12)c1cc2ccccc2cc1O`, for which the growth with T-47D breast is 14.4%; with BT-549 breast it was 11.6%; with MDA-MB-435 melanoma it was 0.191% (active); in the assay on SW-620 colon, 16.6%; with MCF7 breast, 8.7% (active); in the assay on HCT-116 colon, 7.65% (active). For the same compound, the figures for the growth in the assay on HCC-2998 colon and in the assay on KM12 colon were 27.7% and 10.2%, respectively.
Turning to `Cc1cccc(C[C@H](NC(=O)Nc2ccc(C)cc2F)C(=O)N[C@@H]2C(=O)N3C[C@H](O)C[C@H]3C(=O)N3CCN(C)C[C@H]3C(=O)N[C@@H](C)C(=O)N3C[C@H](C)C[C@H]3C(=O)O[C@H]2C)c1`, the growth was 25.9% in the assay with T-47D breast; 22.1% in the assay with BT-549 breast; 21.8% with MDA-MB-435 melanoma; 47.6% with SW-620 colon; 26.7% with MCF7 breast; 14.8% in the assay with HCT-116 colon. In addition, the growth with HCC-2998 colon was 35.7%; in the assay with KM12 colon it was 43.7%.
`Cc1ccc(NCCN2CCCCC2)c2c(=O)c3ccccc3sc12`: the growth is 28.7% with T-47D breast; 58.6% in the assay on BT-549 breast; 31.4% in the assay with MDA-MB-435 melanoma; 15.3% with SW-620 colon; -3.15% (active) with MCF7 breast; 18% in the assay on HCT-116 colon. Further, the growth was 33.3% with HCC-2998 colon and 32.6% with KM12 colon.
In the case of `C=C(C)[C@@H]1CC[C@]2(C)[C@H](CC=C3[C@@H]4[C@@H](C)[C@H](C)CC[C@]4(C(N)=O)CC[C@]32C)[C@@]1(C)CCC#N`, the growth was 5.58% [100 µM] (active) in the assay with T-47D breast; -25.4% [100 µM] (active) with BT-549 breast; 1.04% [100 µM] (active) in the assay with MDA-MB-435 melanoma; 7.86% [100 µM] (active) with SW-620 colon; 2.14% [100 µM] (active) in the assay with MCF7 breast; -43.8% [100 µM] (active) in the assay on HCT-116 colon. The growth was -22.4% [100 µM] (active) with HCC-2998 colon and -46.4% [100 µM] (active) with KM12 colon.
For the compound `CC1(C)C(=O)/C(=C\c2ccco2)C[C@]2(C)[C@H]3CC=C4[C@@H]5C[C@](C)(C(=O)O)CC[C@]5(C)CC[C@@]4(C)[C@]3(C)CC[C@@H]12`, the growth in the assay with T-47D breast is -8.17% [100 µM] (active); in the assay on BT-549 breast it was -62.6% [100 µM] (active); with MDA-MB-435 melanoma it was -75.1% [100 µM] (active); in the assay with SW-620 colon it was -63.6% [100 µM] (active); in the assay with MCF7 breast, -43.1% [100 µM] (active); in the assay with HCT-116 colon, -67% [100 µM] (active). Also, the growth in the assay on HCC-2998 colon is -90.1% [100 µM] (active); in the assay on KM12 colon, -77.5% [100 µM] (active).
Turning to `O=C(N/N=C/c1c(Cl)cccc1Cl)c1cccc(Nc2ccnc(C(F)(F)F)c2)c1`, the growth in the assay with T-47D breast is 37%; with BT-549 breast, 90.8%; in the assay with MDA-MB-435 melanoma, 78.9%; in the assay with SW-620 colon, 99%; with MCF7 breast, 66.1%; in the assay with HCT-116 colon, 77.2%. For the same compound, the values for the growth in the assay with HCC-2998 colon and in the assay on KM12 colon were 89.1% and 108%, respectively.
Turning to `COc1ncc(-c2ccc3nc(N)n(-c4ccccc4C(F)(F)F)c(=O)c3c2)cc1S(=O)(=O)Nc1ccc(F)cc1F`, the growth is 30.3% with T-47D breast; 49.1% with BT-549 breast; 31.2% with MDA-MB-435 melanoma; 34.2% in the assay with SW-620 colon; 43.7% with MCF7 breast; 32.5% with HCT-116 colon. Besides, the figures for the growth in the assay with HCC-2998 colon and in the assay with KM12 colon were 39.7% and 21.1%, respectively.
Turning to `Cn1cc(-c2noc(C(=O)c3cn(C)c4ncccc34)n2)c2ccccc21`, the growth in the assay on T-47D breast was 46%; in the assay on BT-549 breast it was 98.3%; in the assay on MDA-MB-435 melanoma, 72.9%; in the assay on SW-620 colon it was 95.5%; with MCF7 breast it was 34.8%; with HCT-116 colon, 98.7%. The growth was 90.6% in the assay on HCC-2998 colon and 52% with KM12 colon.
On to `c1ccc2c(c1)CN(CCCN1CCOCC1)C2`, for which the growth with T-47D breast is 101%; with BT-549 breast it was 121%; in the assay with MDA-MB-435 melanoma, 98.2%; in the assay with SW-620 colon, 107%; in the assay with MCF7 breast, 94.6%; in the assay on HCT-116 colon, 97.9%. In addition, the growth with HCC-2998 colon was 98.6%; in the assay on KM12 colon it was 102%.
As to `COc1ccc(/C=C/C=C\C(=O)c2ccc(-n3ccnc3)cc2)cc1`, the growth was 58.1% in the assay on T-47D breast; 50% with BT-549 breast; 92.8% in the assay with MDA-MB-435 melanoma; 98.4% with SW-620 colon; 79.5% in the assay on MCF7 breast; -76.2% (active) in the assay on HCT-116 colon. In addition, the growth in the assay with HCC-2998 colon was 99.9%; with KM12 colon, 92.8%.
Regarding `CC1=C/C(=C(\c2cc(C)c(O)c(C(=O)O)c2)c2c(Cl)cccc2Cl)C=C(C(=O)O)C1=O`, the growth with T-47D breast is 98.3%; in the assay with BT-549 breast it was 99.3%; in the assay with MDA-MB-435 melanoma, 108%; in the assay with SW-620 colon it was 110%; with MCF7 breast, 92.7%; in the assay on HCT-116 colon it was 105%. Besides, the growth in the assay with HCC-2998 colon is 110%; in the assay on KM12 colon, 103%.
With `COC(=O)c1cc(O)c2c(c1C(=O)OC)C[C@H]1[C@@H]3CC=C4C[C@@H](O)CC[C@]4(C)[C@H]3CC[C@]21C`, the growth in the assay with T-47D breast was 36%; with BT-549 breast, 32.3%; with MDA-MB-435 melanoma, 37.6%; with SW-620 colon, 44.9%; in the assay on MCF7 breast it was 37.2%; in the assay on HCT-116 colon, 22%. For the same compound, the growth in the assay on HCC-2998 colon was 41.6%; in the assay on KM12 colon it was 36.3%.
`O=C(Nc1ccc(Oc2ccc(F)cc2)c(Cl)c1)c1cnccn1`: the growth was 42.9% with T-47D breast; 100% in the assay on BT-549 breast; -2.8% (active) with MDA-MB-435 melanoma; 37% with SW-620 colon; 29.7% in the assay on MCF7 breast; 58.7% with HCT-116 colon. Besides, the growth was 76.3% in the assay with HCC-2998 colon and 27.5% in the assay on KM12 colon.
